The list is not random: actives were taken first. Their share in the collection is about 2.4%.
D2 PAM-1 – D2 dopamine receptor (human) potentiation. potentiation, % at 10 µM. 340,000 compounds, 0.34% hits. HEK293 T-REx D2, calcium flux, EC20 dopamine potentiation. AID 485347. P14416;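 active = potentiation over 3 SD above the plate norm, cut at about 30% in these data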; note: 0% is about no effect
Target sequence (P14416 whole entry, looked up): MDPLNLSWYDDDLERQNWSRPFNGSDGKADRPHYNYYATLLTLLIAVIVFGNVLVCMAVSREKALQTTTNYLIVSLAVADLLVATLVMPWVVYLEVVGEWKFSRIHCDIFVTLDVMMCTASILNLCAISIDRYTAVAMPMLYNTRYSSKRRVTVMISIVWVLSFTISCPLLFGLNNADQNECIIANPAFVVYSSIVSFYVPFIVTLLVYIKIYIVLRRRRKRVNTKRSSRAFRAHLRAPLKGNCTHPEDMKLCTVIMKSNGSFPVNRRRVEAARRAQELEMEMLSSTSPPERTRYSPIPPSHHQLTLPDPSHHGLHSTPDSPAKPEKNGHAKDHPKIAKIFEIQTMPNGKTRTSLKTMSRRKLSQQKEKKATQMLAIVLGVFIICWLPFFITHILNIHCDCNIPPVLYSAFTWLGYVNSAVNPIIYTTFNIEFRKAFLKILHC
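Using a no-wash calcium dye in inducible, force-coupled HEK293 Trex cells expressing D2, we tracked fluorescence each second for 180 s after compound, then for 180 s after EC20 dopamine to detect augmented signalling.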
D2 antag – antagonists of human D2 dopamine receptor; 340,000 compounds, 2% hits; inhibition, % at 10 µM; AID 485344; HEK293 TREx D2 cells, calcium flux, dopamine EC80; P14416; in the data active = inhibition above about 30%; inactive = below that, where a call was filed; note: 0% is about no effect
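Inhibition of EC80 dopamine-driven calcium flux, recorded kinetically, defines activity here; cells are a tetracycline-induced HEK293 T-REx line expressing force-coupled D2.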
D2 ag-1 – activates the human D2 dopamine receptor | activation, % (concentration not given with the values) | 360,000 compounds, 0.084% hits | P14416 | DiscoveRx PathHunter D2 beta-arrestin, luminescence, 90 min; 100% = 57 uM dopamine signal; in the data active = activation above about 40%; inconclusive = between about 15% and that limit
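DiscoveRx PathHunter D2 beta-arrestin cells (2,100/well) attached overnight, then compound-stimulated 90 min at 37 C in HBSS/10 mM HEPES/0.1% Tween-20 buffer; beta-galactosidase complementation read by luminescence after 1 h at ambient temperature. Dopamine 57 uM final (EC100) as control.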
D2 ag-2 – D2 dopamine receptor (human) agonism; 340,000 compounds, 0.53% hits; activation, % at 2 µM; AID 485358; HEK293 T-REx D2 cells, calcium flux agonist mode; P14416;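 active = activation over 3 SD above normal in the single-dose calcium agonist read, cut at about 30% in these data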; note: 0% is about no effect
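Calcium-flux readout, 1 cycle/sec over 180 s following compound pin transfer, in inducible HEK293 Trex D2 cells (force-coupled); dopamine controls included. Positive calcium responses during this window marked compounds as potential agonists.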
D2 PAM-2 – positive allosteric modulators of human D2 dopamine receptor | P14416 | DiscoveRx D2 beta-arrestin cells, luminescence, 90 min; 100% = 57 uM dopamine signal | potentiation, % (test concentration not listed) | 360,000 compounds, 0.23% hits | AID 624464; in the data active = potentiation above about 50%; inconclusive = mostly about 30% to 49%
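PathHunter beta-arrestin assay in DiscoveRx D2 cells. Compounds were added with an EC20 of dopamine (50 nM final) for 90 min at 37 deg C. Luminescence was read 1 h after detection reagent, with 57 uM dopamine as the EC100 control.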
The depositor's hits bear a star.

What do the screens show for `Cc1cccc(-c2nc(CCNC(=O)c3ccccc3Br)cs2)c1`?
D2 PAM-1: 1; D2 ag-2: 2

What do the screens show for `C=CCNC(=S)NNC(=O)CC12CC3CC(CC(C3)C1)C2`?
D2 PAM-1: -5; D2 antag: 34*; D2 ag-1: -3; D2 ag-2: 0; D2 PAM-2: -6

How did CC(C)(C)OC(=O)CNC(=O)c1[nH]cnc1C(=O)NC(c1ccccc1)c1ccccc1 do in these assays?
D2 PAM-1: -25; D2 antag: -21; D2 ag-1: -1; D2 ag-2: 48*; D2 PAM-2: -4

What do the screens show for `CC(C)OC(=O)c1c(NC(=O)CCn2nnc3ccccc32)sc2c1CCCC2`?
D2 antag: 37*; D2 ag-1: 0; D2 ag-2: 4; D2 PAM-2: 3

How did COc1cccc(Oc2nc(-c3ccccc3O)nc3ccccc23)c1 do in these assays?
D2 PAM-1: -6; D2 antag: 43*; D2 ag-1: -3; D2 ag-2: -1; D2 PAM-2: 5

What do the screens show for `COc1ccc(C(CNC(=O)c2cc3ccccc3o2)N2CCCCC2)cc1` (stereo unspecified)?
D2 PAM-1: -20; D2 antag: 67*; D2 ag-1: -2; D2 ag-2: 0; D2 PAM-2: -21

What do the screens show for `COc1ccc(S(=O)(=O)NCCc2sc(-c3cccnc3)nc2C)cc1`?
D2 PAM-1: 6; D2 ag-2: -1

What do the screens show for `O=c1c2ccccc2[nH]c(=S)n1CCCN1CCN(c2ccccc2)CC1`?
D2 PAM-1: 5; D2 antag: -24; D2 ag-1: inconclusive; D2 ag-2: 1; D2 PAM-2: inconclusive

What do the screens show for `CCc1ccc(-n2nc(CO)c(C(=O)NCCCc3ccccc3)n2)cc1`?
D2 PAM-1: -6; D2 ag-2: 1

Results for OC(C#CCN1CCCC1)(c1ccccc1)c1cccnc1 (stereo unspecified) ?
D2 PAM-1: -10; D2 antag: -1; D2 ag-1: -2; D2 ag-2: 2; D2 PAM-2: -17

How did COc1ccc(-c2nn(-c3ccccc3)cc2C(=O)NCCCn2ccnc2)cc1 do in these assays?
D2 PAM-1: -24; D2 antag: 30*; D2 ag-1: -1; D2 ag-2: -1; D2 PAM-2: -24

How did COc1ccc(C(=O)O/N=C(\N)c2ccccc2)cc1OC do in these assays?
D2 PAM-1: 5; D2 antag: -6; D2 ag-1: 10; D2 ag-2: 1; D2 PAM-2: inconclusive

Results for CCN(Cc1ccccc1)C(=O)Cn1c(=O)n(-c2ccc(F)c(Cl)c2)c(=O)c2sc3ccccc3c21 ?
D2 PAM-1: 1; D2 ag-2: 1

How did COC(=O)c1c(C)[nH]c(C(=O)C(C)Sc2nnc(-c3cc(OC)c(OC)c(OC)c3)o2)c1C (stereo unspecified) do in these assays?
D2 PAM-1: 5; D2 antag: 32*; D2 ag-1: -1; D2 ag-2: -1; D2 PAM-2: -9

Results for O=C(ONC1=NCCCCC1)c1c(F)cccc1F ?
D2 PAM-1: 1; D2 antag: 13; D2 ag-1: inconclusive; D2 ag-2: 0; D2 PAM-2: 65*

What do the screens show for `CCOc1ccc(C(=O)Nc2nnc(C)s2)cc1OCC`?
D2 PAM-1: -7; D2 antag: 6; D2 ag-1: -1; D2 ag-2: 0; D2 PAM-2: -6

What do the screens show for `O=C(Nc1cccc(Cl)c1)NC1CC2CCC(C1)N2Cc1ccco1` (stereo unspecified)?
D2 PAM-1: -35; D2 antag: 64*; D2 ag-1: 1; D2 ag-2: 1; D2 PAM-2: -4

What do the screens show for `COc1ccc(CC2(CO)CCN(Cc3cnn(-c4ccccc4OC)c3)CC2)cc1`?
D2 PAM-1: -16; D2 antag: 79*; D2 ag-1: -5; D2 ag-2: 1; D2 PAM-2: -24

What do the screens show for `Cc1nnnn1CC(=O)Nc1ccccc1[N+](=O)[O-]`?
D2 PAM-1: -3; D2 antag: 36*; D2 ag-1: 2; D2 ag-2: -1; D2 PAM-2: 2

Results for CCOc1cc(-c2c(C)c(C)nc(N)c2C#N)ccc1O ?
D2 PAM-1: -23; D2 antag: 8; D2 ag-1: inconclusive; D2 ag-2: 13; D2 PAM-2: 9

Results for O=C(CCc1ccc(S(=O)(=O)N2CCOCC2)cc1)N/N=C/c1ccc(O)c(O)c1O ?
D2 PAM-1: 10; D2 antag: -3; D2 ag-1: inconclusive; D2 ag-2: 1; D2 PAM-2: 82*

What do the screens show for `Cc1ccc(NC(=O)c2cccc(S(=O)(=O)N3CCc4ccccc4C3)c2)nc1`?
D2 PAM-1: 5; D2 antag: 31*; D2 ag-1: -2; D2 ag-2: 0; D2 PAM-2: -3

What do the screens show for `COc1ccc(N(CC(=O)NCCSCc2ccc(C)cc2)S(=O)(=O)c2ccccc2)cc1`?
D2 PAM-1: 7; D2 antag: 31*; D2 ag-1: 0; D2 ag-2: 1; D2 PAM-2: -15

Results for COc1ccccc1N1CCN(CC(=O)c2c[nH]c3ccccc23)CC1 ?
D2 PAM-1: -25; D2 antag: 63*; D2 ag-1: 0; D2 ag-2: -1; D2 PAM-2: -17

What do the screens show for `O=c1cc(/C=C/c2ccccc2)oc2c1ccc1ccccc12`?
D2 PAM-1: -15; D2 antag: 10; D2 ag-1: -7; D2 ag-2: -1; D2 PAM-2: -1

How did Cc1cccc(C)c1NS(=O)(=O)c1ccc2c(c1)C(=O)c1ccccc1C2=O do in these assays?
D2 PAM-1: 11; D2 antag: -2; D2 ag-1: 11; D2 ag-2: 0; D2 PAM-2: 60*

How did O=C(Cn1c(=O)oc2cc(S(=O)(=O)NC3CCCC3)ccc21)Nc1ccc(F)c(F)c1 do in these assays?
D2 PAM-1: 2; D2 ag-2: 1

What do the screens show for `COc1ccc(NC(=O)CC2C(=O)N(c3ccccc3)C(=O)N2CCc2sccc2C)cc1` (stereo unspecified)?
D2 PAM-1: -13; D2 ag-2: 0

How did COC(CNC(=S)Nc1ccc([N+](=O)[O-])cc1)OC do in these assays?
D2 PAM-1: 9; D2 antag: 35*; D2 ag-1: -1; D2 ag-2: -2; D2 PAM-2: -19

How did Cn1c(-c2ccc(S(=O)(=O)N3CCCC3)cc2)csc1=Nc1ccc(Cl)c(Cl)c1 do in these assays?
D2 PAM-1: 0; D2 ag-2: -1

Results for COc1cc(NC(=O)Cn2cc(C(=O)c3ccc(F)cc3)c(=O)c3ccc(C)nc32)cc(OC)c1 ?
D2 PAM-1: -11; D2 ag-2: -1

Results for CCOc1ccc(CNC(=O)C2CCN(S(=O)(=O)c3ccc4c(ccn4C)c3)CC2)cc1 ?
D2 PAM-1: 4; D2 ag-2: 0

How did COc1ccc(/C=N/NC(=O)c2ccc(Br)cc2)c(OC)c1 do in these assays?
D2 PAM-1: -28; D2 antag: 33*; D2 ag-1: 0; D2 ag-2: 1; D2 PAM-2: -20
